Consider 55 molecules from PubChem BioAssay AID1259417 (TB Discovery Research, Infectious Disease Research Institute, 2018).

The structures appear in SMILES notation. The campaign covered roughly 1,100 compounds. About 760 (69%) were called active. The rule behind the calls is not given here. The set was probably picked from earlier hits. Some of the results follow.

In general, inhibition refers to the relative decrease from the control value, in per cent.

The nature of the assay: M. tuberculosis growth inhibition, HTS (AID 1259417).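 Note: bacteria grown with compound for 5 days at 37 °C.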 The following applies: stronger effect = higher value, concentration not given here.
Where [1] appears, read: M. tuberculosis DsRed fluorescence growth inhibition.
[2] abbreviates: M. tuberculosis growth inhibition.

Take `Cc1c(Cl)ccc2sc(N(CCCn3ccnc3)C(=O)C=Cc3cccs3)nc12`: the inhibition under setting [1] is 99.5% (active) and the inhibition under setting [2] amounted to 99.5%.

For the molecule `CCOc1cc(CNC23CC4CC(CC(C4)C2)C3)ccc1OCc1cccs1`, the inhibition is 99.7% (active) under setting [1] and 95.9% under setting [2].

On to `CC(C)C(=O)Nc1nnc(-c2ccc(Br)cc2)o1`, for which the inhibition by setting is: under setting [1], 23.4% (active); under setting [2], 38.6%.

As to `O=C(C1CCN(c2nnc(-n3cccc3)s2)CC1)N1CCc2ccccc2C1`, the inhibition is 70.1% (active) under setting [1] and 84.1% under setting [2].

On to `COc1cc(C(=O)Nc2sc3c(c2C(N)=O)CCCC3)c(Br)c(OC)c1OC`, for which the inhibition by setting is: under setting [1], 27.3% (inactive); under setting [2], 4.82%.

Consider `Oc1ccccc1-c1n[nH]c(/C=C/c2ccc(Cl)cc2)n1`, for which the inhibition was 2.06% (inactive) under setting [1] and -29.9% under setting [2].

As to `Cn1c(COc2cccc3ccccc23)nnc1SCC(=O)OC1CCCCC1`, the inhibition runs as follows: under setting [1], 76.6% (active); under setting [2], 92.4%.

For `COc1ccc(C(=O)C(CN2CCCCC2)c2ccccc2)cc1` (stereo not given), the inhibition is 31.4% (active) under setting [1] and 66.8% under setting [2].

Consider `COc1cccc(C(=O)Nc2sc3c(c2C(N)=O)CCCCCC3)c1`, for which the inhibition by setting is: under setting [1], -2.93% (inactive); under setting [2], -15.5%.

Regarding `Cc1ccc([N+](=O)[O-])cc1NC(=O)CN(C(=O)c1ccccc1Cl)C1CCCCC1`, the inhibition reads like this: under setting [1], 75.1% (active); under setting [2], 49.8%.

As to `Cc1ccc(C)c(C(=O)Nc2nnc(-c3cc(C)ccc3C)o2)c1`, the inhibition is, setting by setting: under setting [1], 87.9% (active); under setting [2], 74.7%.

As for `CCSc1ccc(CC(=O)Nc2nnc(-c3ccc4c(c3)OCCO4)o2)cc1`, the inhibition under setting [1] is 2.15% (inactive) and the inhibition under setting [2] is 7.09%.

Consider `Clc1ccc(OCCCCCn2ccnc2)c(Cl)c1`, for which the inhibition under setting [1] was 100% (active) and the inhibition under setting [2] is 99.3%.

Turning to `CCOC(=O)COc1ccc(S(=O)(=O)Nc2ccc(C)c(C)c2)cc1`, the inhibition is, setting by setting: under setting [1], -1.13% (inactive); under setting [2], 22%.

For `O=C(C=Cc1cccc(C(F)(F)F)c1)Nc1cccc(C(F)(F)F)c1`, the inhibition reads like this: under setting [1], 25.5% (inactive); under setting [2], 6.54%.

For `COc1ccc(OC)c(NC(=O)c2cc3cc(Br)ccc3oc2=O)c1`, the inhibition reads like this: under setting [1], 9.39% (active); under setting [2], 46.5%.

For `CCOC(=O)c1cc(-c2ccccc2)sc1NC(=S)NC1CCN(Cc2ccccc2)CC1`, the inhibition is 18.5% (inactive) under setting [1] and 1.16% under setting [2].

Consider `O=C(Oc1ccc(Cl)cc1)c1ccc(N2CCOCC2)c([N+](=O)[O-])c1`, for which the inhibition under setting [1] was 4.2% (inactive) and the inhibition under setting [2] stood at 24.6%.

For the molecule `COc1cccc(OC)c1C(=O)Nc1ccc(Cl)c(-c2nc3ccccc3s2)c1`, the inhibition by setting is: under setting [1], 72.8% (active); under setting [2], 62.9%.

`O=C(C=Cc1ccccc1)Nc1nnc(-c2ccc3c(c2)CCCC3)o1`: the inhibition runs as follows: under setting [1], 8.27% (inactive); under setting [2], 19.3%.

With `Cc1cc2c(cc1C)N(Cc1ccc(C(C)(C)C)cc1)C1=NCCCN12`, the inhibition runs as follows: under setting [1], 95% (active); under setting [2], 99.7%.

Regarding `Cc1cc(Cl)cc2sc(N(CCCn3ccnc3)C(=O)c3ccco3)nc12`, the inhibition runs as follows: under setting [1], 97.5% (active); under setting [2], 98.4%.

As to `COc1ccc(C(C)(C)C)cc1NC(=S)Nc1ccc(Cl)c(Cl)c1`, the inhibition is, setting by setting: under setting [1], 0.0351% (inactive); under setting [2], -14.6%.

In the case of `O=C(CCOc1ccccc1)Nc1nnc(-c2cc(Cl)ccc2Cl)o1`, the inhibition by setting is: under setting [1], 1.59% (inactive); under setting [2], -1.65%.

In the case of `Cc1ccc2sc(N(CCCn3ccnc3)C(=O)c3cccs3)nc2c1C`, the inhibition under setting [1] is 98.3% (active) and the inhibition under setting [2] stood at 99.1%.

Turning to `O=C(NCC1COc2ccccc2O1)c1ccc(NC(=O)C2COc3ccccc3O2)cc1` (stereo not given), the inhibition under setting [1] is 0.302% (inactive) and the inhibition under setting [2] is -8.66%.

Consider `CCN(CC)c1ccc(/C=C(/C#N)c2nc3ccccc3[nH]2)c(OC(C)C)c1`, for which the inhibition by setting is: under setting [1], 22.6% (active); under setting [2], 47%.

Turning to `O=C(Oc1ccc(Cl)cc1)c1ccc(S(=O)(=O)c2ccc(Cl)cc2)cc1`, the inhibition under setting [1] was 55.3% (active) and the inhibition under setting [2] is 74.8%.

On to `Cc1ccc(C(=O)Oc2cccc(NC(=O)c3ccccc3)c2)cc1C`, for which the inhibition is 0.632% (inactive) under setting [1] and 1.38% under setting [2].

Turning to `S=C(NCc1ccc(Cl)cc1)N1CCN(CC=Cc2ccccc2)CC1`, the inhibition under setting [1] is 5.55% (inactive) and the inhibition under setting [2] was determined as -11%.

Regarding `O=C(CSc1nnc(CNc2cccc(Cl)c2)o1)OC1CCCCC1`, the inhibition reads like this: under setting [1], 68.9% (active); under setting [2], 81.6%.

Consider `O=C(CNCCN1CCOCC1)Nc1sc2c(c1C(=O)Nc1ccccc1)CCC2`, for which the inhibition is 100% (active) under setting [1] and 100% under setting [2].

Take `Cc1cc(C)n(-c2nc(NC(C)C)nc(NC(C)C)n2)n1`: the inhibition is 43.1% (active) under setting [1] and 41.4% under setting [2].

In the case of `O=C(C=Cc1cccs1)N(CCCn1ccnc1)c1nc2ccccc2s1`, the inhibition under setting [1] is 98.3% (active) and the inhibition under setting [2] amounted to 99.1%.

In the case of `COc1cc2cc(-c3nc4ccccc4[nH]3)c(N)nc2cc1OC`, the inhibition is 93.9% (active) under setting [1] and 94% under setting [2].

As to `O=C(C[n+]1cc(-c2ccc(Cl)cc2)n2c1CCC2)N1c2ccccc2Sc2ccccc21`, the inhibition under setting [1] was 10.7% (inactive) and the inhibition under setting [2] is 3.46%.

On to `Cc1ccc2sc(N(CCCn3ccnc3)C(=O)c3ccco3)nc2c1C`, for which the inhibition was 98.6% (active) under setting [1] and 98.1% under setting [2].

Turning to `O=C(Nc1nnc(-c2cc(Cl)ccc2Cl)o1)c1ccccc1F`, the inhibition was 59.5% (active) under setting [1] and 79.5% under setting [2].

For `O=C(Nc1nnc(-c2cc(Cl)ccc2Cl)o1)c1ccc(Br)s1`, the inhibition by setting is: under setting [1], 96.9% (active); under setting [2], 95.6%.

Take `COc1ccc(Cc2nnc(SCC(=O)Nc3ccc(C(C)C)cc3)o2)cc1`: the inhibition reads like this: under setting [1], 6.85% (inactive); under setting [2], 9.66%.

For the molecule `O=C(OCn1nnc2ccccc2c1=O)c1ccccc1`, the inhibition reads like this: under setting [1], 40.5% (active); under setting [2], 44.9%.

Take `C=CCNc1nnc(Sc2ncccc2[N+](=O)[O-])s1`: the inhibition by setting is: under setting [1], 97.9% (active); under setting [2], 98.2%.

As for `Cc1ccc(C)c(-c2nnc(NC(=O)c3ccccc3F)o2)c1`, the inhibition runs as follows: under setting [1], 80.6% (active); under setting [2], 85.5%.

For the molecule `c1ccc(-c2nnc(SCc3nnc(-c4cccs4)o3)o2)cc1`, the inhibition is -2.64% (inactive) under setting [1] and -5.86% under setting [2].

With `CC(C)(C)c1cnc(NC(=O)c2ccccc2O)s1`, the inhibition by setting is: under setting [1], 71.4% (active); under setting [2], 28.1%.

For the molecule `CCOC(=O)CNC(=O)CSc1nc(-c2cccc(C)c2)ns1`, the inhibition is 56.7% (active) under setting [1] and 71.3% under setting [2].

For the molecule `O=C(Oc1c(Cl)cc(Cl)c2cccnc12)c1cc(S(=O)(=O)N2CCCCC2)ccc1Cl`, the inhibition is, setting by setting: under setting [1], 98.6% (active); under setting [2], 99.4%.

As for `CCOC(=O)COc1ccc2c3c(c(=O)oc2c1)CCCCC3`, the inhibition reads like this: under setting [1], 42.8% (active); under setting [2], 74.2%.

On to `CC(C)(C)c1ccc(C(=O)Nc2nnc(-c3ccncc3)o2)cc1`, for which the inhibition is 64.6% (active) under setting [1] and 77.1% under setting [2].

With `C#CCOCCOCCOCCNc1nc(N2CCN(C(=O)[C@H](Cc3cc4ccccc4[nH]3)n3cc([C@@H](N)CC(C)C)nn3)CC2)nc(N2CCN(C(=O)[C@H](Cc3cc4ccccc4[nH]3)n3cc([C@@H](N)CC(C)C)nn3)CC2)n1`, the inhibition under setting [1] was 68% (active) and the inhibition under setting [2] stood at 50.3%.

Turning to `Clc1ccc(OCCCn2ccnc2)cc1Cl`, the inhibition is 98.6% (active) under setting [1] and 99.3% under setting [2].

As to `Oc1cccc(Nc2nc(NCc3ccccc3)c3ccccc3n2)c1`, the inhibition is -1.72% (inactive) under setting [1] and -16.1% under setting [2].

`CC1CCc2c(sc3ncn(C(C)C(=O)OCc4ccccc4)c(=O)c23)C1` (stereo not given): the inhibition is 6.46% (inactive) under setting [1] and 8.18% under setting [2].

Take `CSc1ccc(C(=O)C2CCCN(Cc3cc4ccccc4[nH]3)C2)cc1` (stereo not given): the inhibition was 4.22% (inactive) under setting [1] and -24.7% under setting [2].

In the case of `CCOc1ccc(Nc2nc(NCc3ccco3)c3ccccc3n2)cc1`, the inhibition under setting [1] is 65.7% (active) and the inhibition under setting [2] was determined as 78.4%.
